Results published in PubChem BioAssay (Tox21).
Records with an inconclusive call do not appear. Activity calls are given as the source filed them. Unless noted, calls come from the whole dose curve; as a rule, active = well fitted curve in the direction sought with a large enough effect in the repeat runs; inconclusive = weak or mixed curves; inactive = no such curve, though single readings can be large; an effect the other way counts as inactive or inconclusive.

Columns and labels:
[1] = qHTS assay to identify small molecule antagonists of the vitamin D receptor (VDR) signaling pathway - cell viability counter screen (AID 743225); note: nearly all actives have a fitted effect of over 50% in size
In short: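 VDR-bla HEK 293T cells, 4 h pre-incubation at 37C, then compound plus 1-alpha,25-dihydroxyvitamin D3 (3 nM final) for 16 h. After the beta-lactamase FRET read, CellTiter-Glo was added to the same wells; luminescence after 30 min at room temperature.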

[2] = qHTS assay to identify small molecule agonists of the NFkB signaling pathway - cell viability counter screen (AID 1159515; calls by dose curve; note: series mostly up to about 61 µM; nearly all actives have a fitted effect of over 55% in size)
In short: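 Plate 2,000 NFkB-bla ME-180 cells/well; incubate overnight. Add compounds, 5 hr at 37 C. Add FRET substrate, 1.5 hr RT. Add CellTiter-Glo, 30 min RT; read luminescence.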

[3] = qHTS assay to identify small molecule agonists of the endoplasmic reticulum stress response signaling pathway (AID 1159516; active = well fitted activation curve with a large enough effect in the signal ratio in the repeat runs, not every such curve was filed as active; the % refers to the signal ratio)
In short: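 Beta-lactamase expression from the ER stress response element in HeLa reporter cells is quantified with the LiveBLAzer B/G FRET substrate, read at 405 nm excitation after 2 hr at room temperature, following 5 hr compound treatment at 37 C.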

[4] = qHTS assay to identify small molecule antagonists of the retinoid-related orphan receptor gamma (ROR-gamma) signaling pathway - cell viability counter screen (AID 1159520); note: nearly all actives have a fitted effect of over 50% in size
In short: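 Tet-on ROR gamma CHO cells (1,000/well) were plated 4 hr, given compounds in DMSO for 2 hr at 37 C, then induced with 1 uM final doxycycline for 16 hr. Viability was read as ATP by CellTiter-Glo luminescence after 30 min.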

[5] = biological target: Nuclear receptor ROR-gamma (Homo sapiens) (UniProt P51449); experiment: qHTS assay to identify small molecule antagonists of the retinoid-related orphan receptor gamma (ROR-gamma) signaling pathway (AID 1159521;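 note: CHO cells with doxycycline inducible ROR-gamma driving an RORE luciferase reporter; top concentration of the series differs between compounds; nearly all actives have a fitted effect of over 50% in size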)
In short: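 Tet-on RORγ CHO cells carrying a ROR response element–luciferase reporter were pretreated with compounds for 2 h, then induced with 1 uM (final) doxycycline hyclate for 16 h at 37 C. Antagonism was read as decreased ONE-Glo luminescence.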

[6] = qHTS assay to identify small molecule agonists of the AP-1 signaling pathway - cell viability counter screen (AID 1159525; calls by dose curve; note: nearly all actives have a fitted effect of over 55% in size)
In short: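 Each titration point was normalised to DMSO and tetra n-octyl ammonium bromide controls. The read was Cell Titer Glo luminescence after 30 min at RT, following 5 h compound exposure of ME-180 AP-1-bla cells at 37 °C.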

[7] = qHTS assay to identify small molecule agonists of the AP-1 signaling pathway (AID 1159526; calls by dose curve)
[8] = biological target: Retinoic acid receptor RXR-alpha (Homo sapiens) (UniProt P19793); experiment: qHTS assay to identify small molecule agonists of the RXR signaling pathway (AID 1159527; calls by dose curve; note: nearly all actives have a fitted effect of over 35% in size)
Sequence of Retinoic acid receptor RXR-alpha (Homo sapiens) (P19793 whole entry, looked up): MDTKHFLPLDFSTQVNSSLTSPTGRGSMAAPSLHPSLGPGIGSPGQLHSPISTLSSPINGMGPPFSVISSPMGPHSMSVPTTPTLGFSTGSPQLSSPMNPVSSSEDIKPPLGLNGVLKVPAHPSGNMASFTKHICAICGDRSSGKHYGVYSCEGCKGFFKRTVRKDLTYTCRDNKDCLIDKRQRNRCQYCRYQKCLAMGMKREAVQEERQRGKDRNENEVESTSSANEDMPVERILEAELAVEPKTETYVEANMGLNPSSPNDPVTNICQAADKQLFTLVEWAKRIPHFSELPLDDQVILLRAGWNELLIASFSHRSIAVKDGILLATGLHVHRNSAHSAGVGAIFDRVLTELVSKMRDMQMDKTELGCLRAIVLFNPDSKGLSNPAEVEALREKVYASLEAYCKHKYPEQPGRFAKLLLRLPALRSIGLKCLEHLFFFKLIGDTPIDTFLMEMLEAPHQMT
In short: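 GeneBLAzer RXR-alpha-UAS-bla HEK 293T cells in medium with 2% charcoal-stripped FBS, pre-incubated 5 hr at 37 C, then exposed to compounds 16 hr. Beta-lactamase reporter read by FRET substrate, 2 hr room temperature, 460/530 nm emission.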

[9] = qHTS assay to identify small molecule agonists of the RXR signaling pathway - cell viability counter screen (AID 1159529); note: series mostly up to about 77 µM; nearly all actives have a fitted effect of over 50% in size
In short: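 RXR-alpha-UAS-bla HEK 293T cells in medium with 2% charcoal-stripped FBS were preincubated 5 hr, then exposed to compounds for 16 hr at 37 C. Viability was read as CellTiter-Glo luminescence after 30 min at room temperature.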

[10] = qHTS assay to identify small molecule antagonists of the retinoid acid receptor (RAR) signaling pathway - cell viability counter screen (AID 1159551); note: nearly all actives have a fitted effect of over 35% in size
In short: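 Viability of C3RL4 cells is quantified from ATP by luminescence after 6 h treatment at 37 C with compounds and 1 uM retinol.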

[11] = qHTS assay to identify small molecule antagonists of the retinoic acid receptor (RAR) signaling pathway (AID 1159552; note: nearly all actives have a fitted effect of over 50% in size)
In short: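 RARE-luc C3RL4 cells; cpds + 1 uM (final) retinol, 6 hr, 37 C/5% CO2; luciferase reagent, 30 min RT, luminescence readout. Inhibitors of retinol-driven signal scored.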

[12] = qHTS assay to identify small molecule agonists of the retinoic acid receptor (RAR) signaling pathway (AID 1159553)
In short: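 Compounds dissolved in DMSO were pinned onto C3RL4 cells seeded the previous day, and plates were held 6 hr at 37 C. RARE-driven luciferase output was then read by luminescence.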

[13] = qHTS assay to identify small molecule antagonists of the estrogen related receptor (ERR) signaling pathway from Tox21 library - cell viability counter screen (AID 1224834); note: nearly all actives have a fitted effect of over 30% in size
In short: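 In this quantitative HTS format, ERR cells receive compounds in DMSO and are incubated for 17.5 h at 37 C. Live-cell protease activity is then detected with CellTiter-Fluor.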

[14] = biological target: Luciferin 4-monooxygenase (Photinus pyralis) (UniProt P08659); experiment: qHTS assay to identify small molecule inhibitors of firefly luciferase (AID 1224835); note: series mostly up to about 120 µM; nearly all actives have a fitted effect of over 25% in size
Sequence of Luciferin 4-monooxygenase (Photinus pyralis) (P08659 whole entry, looked up): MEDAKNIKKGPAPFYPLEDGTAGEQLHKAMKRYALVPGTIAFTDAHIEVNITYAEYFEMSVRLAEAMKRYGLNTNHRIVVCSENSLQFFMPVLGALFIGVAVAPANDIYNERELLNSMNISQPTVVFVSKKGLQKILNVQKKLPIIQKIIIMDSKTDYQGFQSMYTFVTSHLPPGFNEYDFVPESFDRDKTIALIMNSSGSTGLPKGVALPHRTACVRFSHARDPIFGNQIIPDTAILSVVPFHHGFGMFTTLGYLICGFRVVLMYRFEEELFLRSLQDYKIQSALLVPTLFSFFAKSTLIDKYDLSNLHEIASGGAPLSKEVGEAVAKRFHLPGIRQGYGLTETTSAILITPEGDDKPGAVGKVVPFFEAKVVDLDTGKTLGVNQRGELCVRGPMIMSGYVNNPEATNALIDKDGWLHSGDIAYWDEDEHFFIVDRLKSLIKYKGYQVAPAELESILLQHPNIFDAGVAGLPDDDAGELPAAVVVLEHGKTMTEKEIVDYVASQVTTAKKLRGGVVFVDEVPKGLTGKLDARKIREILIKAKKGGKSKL
In short: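 Quantitative HTS format; KM concentrations of both substrates. Purified P. pyralis FLuc activity quantified from luminescence images.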

[15] = qHTS assay to identify small molecule agonists of the constitutive androstane receptor (CAR) signaling pathway - cell viability counter screen (AID 1224836); note: series mostly up to about 92 µM; nearly all actives have a fitted effect of over 45% in size
In short: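 HepG2 cells stably carrying hCAR and a CYP2B6-2.2kb reporter were plated 4 h, then given compounds at 15 concentrations plus PK11195 (final 0.75 uM). After 23 h at 37 C, viability was read by CellTiter-Fluor fluorescence.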

[16] = qHTS assay to identify small molecule antagonists of the constitutive androstane receptor (CAR) signaling pathway - cell viability counter screen (AID 1224837); note: series mostly up to about 92 µM; nearly all actives have a fitted effect of over 45% in size
In short: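 In quantitative HTS format, compounds at 15 concentrations were applied to HepG2 cells double-transfected with hCAR and CYP2B6-2.2kb under 50 nM CITCO stimulation; live-cell protease activity was read after 23 hr via CellTiter-Fluor.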

[17] = biological target: Nuclear receptor subfamily 1 group I member 3 (Homo sapiens) (UniProt Q14994); experiment: qHTS assay to identify small molecule antagonists of the constitutive androstane receptor (CAR) signaling pathway (AID 1224838); note: nearly all actives have a fitted effect of over 40% in size
Sequence of Nuclear receptor subfamily 1 group I member 3 (Homo sapiens) (Q14994 whole entry, looked up): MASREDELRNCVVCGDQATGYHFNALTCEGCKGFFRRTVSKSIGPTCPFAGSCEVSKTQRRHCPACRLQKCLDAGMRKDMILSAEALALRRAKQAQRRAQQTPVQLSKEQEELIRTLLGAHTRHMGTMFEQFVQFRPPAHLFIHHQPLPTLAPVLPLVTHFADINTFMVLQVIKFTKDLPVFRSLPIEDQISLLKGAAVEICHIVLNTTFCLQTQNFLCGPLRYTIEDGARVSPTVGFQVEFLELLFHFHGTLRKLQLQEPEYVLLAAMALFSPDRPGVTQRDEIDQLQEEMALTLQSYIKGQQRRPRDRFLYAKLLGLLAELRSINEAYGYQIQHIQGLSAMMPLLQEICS
In short: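 CITCO-stimulated (50 nM final) HepG2 cells stably transfected with hCAR and CYP2B6-2.2kb luciferase were exposed to compounds at 15 concentrations for 24 h at 37 C/5% CO2. A luciferase reagent was added and luminescence recorded after 30 min.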

[18] = biological target: Nuclear receptor subfamily 1 group I member 3 (Homo sapiens) (UniProt Q14994); experiment: qHTS assay to identify small molecule agonists of the constitutive androstane receptor (CAR) signaling pathway (AID 1224839);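 note: HepG2 cells stably carrying human CAR and a CYP2B6 luciferase reporter; series mostly up to about 92 µM; nearly all actives have a fitted effect of over 15% in size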
In short: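 HepG2 cells stably expressing hCAR and a CYP2B6-2.2kb luciferase reporter were treated with compounds at 15 concentrations plus 0.75 uM PK11195 (final) for 24 h at 37 C; luminescence was read after ONE-Glo addition.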

[19] = qHTS assay to identify small molecule antagonists of the estrogen related receptor signaling pathway with the pleiotropic PPARgamma coactivator (PGC) from Tox21 10K library - cell viability counter screen (AID 1224840; active = well fitted cell-killing curve with a large enough effect in the repeat runs, not every such curve was filed as active; note: nearly all actives have a fitted effect of over 40% in size)
In short: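 Viability counter screen, PGC/ERR cells: 17.5 h compound exposure at 37 C, CellTiter-Fluor fluorescence endpoint.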

Measured: Potency

CC(C)(C)OC(=O)c1ccccc1C(=O)O
inactive: all assays above

CCO[Si](CC(C)C)(OCC)OCC
not listed: [1] | [11] | [17] | [18]
inactive: all other assays above

C=CC(=O)OCCOCCOCC
not listed: [1] | [13] | [17] | [18]
inactive: all other assays above

CCCCCCCCCCCC(C)=O
not listed: [17] | [18]
inactive: all other assays above

NCC1CCC(C(=O)Oc2ccc(CCC(=O)O)cc2)CC1 (configuration not stated)
not listed: [17]
inactive: all other assays above

C[C@@H]1CCC[C@H](C)N1CCCC(O)(c1ccccc1)c1ccccn1 (some centres not stated)
inactive: all assays above

COc1cc(C(=O)NC2CCCNC2)cc(OC)c1OC (configuration not stated)
inactive: all assays above
